The record followed here is the supplement of paper PMC8877412.

Structures can show the parent of a compound that is named as a salt. ± gives the uncertainty stated by the source.

In the assay the test system is NCC-PMP1-C1. The assay is described as follows: cell viability relative to DMSO control; higher = less growth inhibition. Conditions: 10 µM; 72 h. As for the experimental part:
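NCC-PMP1-C1 pseudomyxoma peritonei cells were seeded in 384-well plates coated with Matrigel and MEF (1e4 cells). Viability was read after 72 h by CCK-8 and expressed as % of the DMSO control, mean ± SD of duplicates.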
By cell viability is commonly meant a read-out of living cells in per cent, often relative to untreated cells. Regarding `CN(N=O)C(=O)NC1C(O)OC(CO)C(O)C1O` (stereo not given) [Streptozotocin (STZ)], the cell viability was determined as 111 ± 3.5%.

Regarding `C[C@@H](CN1CC(=O)NC(=O)C1)N1CC(=O)NC(=O)C1` [Dexrazoxane], the cell viability stood at 94.8 ± 15%.

With `Cc1ccc(NC(=O)c2ccc(CN3CCN(C)CC3)cc2)cc1Nc1nccc(-c2cccnc2)n1` [Imatinib (STI571)], the cell viability was found to be 92.3 ± 6.7%.

For `CC[C@H]1OC(=O)[C@H](C)[C@@H](O[C@H]2C[C@@](C)(OC)[C@@H](O)[C@H](C)O2)[C@H](C)[C@@H](O[C@@H]2O[C@H](C)C[C@H](N(C)C)[C@H]2O)[C@](C)(O)C[C@@H](C)CN(C)[C@H](C)[C@@H](O)[C@]1(C)O` [Azithromycin], the cell viability turned out to be 123 ± 2.7%.

Consider `O=c1[nH]c(=O)n(C2CCCO2)cc1F` (stereo not given), for which the cell viability amounted to 108 ± 3.1%.

As for `CCOC(=O)[C@H](CCc1ccccc1)N[C@H]1CS[C@H](c2cccs2)CN(CC(=O)O)C1=O` [Temocapril HCl], the cell viability is 84.76 ± 0.83%.

Consider `COC(=O)C[C@](O)(CCCC(C)(C)O)C(=O)O[C@@H]1C(OC)=C[C@]23CCCN2CCc2cc4c(cc2[C@H]13)OCO4` [Homoharringtonine], for which the cell viability is -1.02 ± 0.42%.

As for `CC#CCn1c(N2CCC[C@@H](N)C2)nc2c1c(=O)n(Cc1nc(C)c3ccccc3n1)c(=O)n2C` [Linagliptin], the cell viability is 94.5 ± 11%.

Regarding `C=CC[C@@H]1/C=C(\C)C[C@H](C)C[C@H](OC)[C@H]2O[C@@](O)(C(=O)C(=O)N3CCCC[C@H]3C(=O)O[C@H](/C(C)=C/[C@@H]3CC[C@@H](O)[C@H](OC)C3)[C@H](C)[C@@H](O)CC1=O)[C@H](C)C[C@@H]2OC` [Tacrolimus (FK506)], the cell viability turned out to be 2.67 ± 1%.

For `C#CCC(Cc1cnc2nc(N)nc(N)c2n1)c1ccc(C(=O)N[C@@H](CCC(=O)O)C(=O)O)cc1` (stereo not given in full) [Pralatrexate], the cell viability worked out at 104 ± 9.8%.

Consider `CO[C@H]1C[C@@H]2CC[C@@H](C)[C@@](O)(O2)C(=O)C(=O)N2CCCC[C@H]2C(=O)O[C@H]([C@H](C)C[C@@H]2CC[C@@H](OC(=O)C(C)(CO)CO)[C@H](OC)C2)CC(=O)[C@H](C)/C=C(\C)[C@@H](O)[C@@H](OC)C(=O)[C@H](C)C[C@H](C)/C=C/C=C/C=C/1C`, for which the cell viability worked out at 155 ± 67%.

Consider `CC(C)C(=O)Nc1ccc([N+](=O)[O-])c(C(F)(F)F)c1` [Flutamide], for which the cell viability came out at 74 ± 38%.

Consider `CO[C@H]1O[C@@H]2O[C@@]3(C)CC[C@H]4[C@H](C)CC[C@@H]([C@H]1C)[C@@]24OO3` [Artemether], for which the cell viability came out at 105 ± 6.2%.

For the compound `CS(=O)(=O)CCNCc1ccc(-c2ccc3ncnc(Nc4ccc(OCc5cccc(F)c5)c(Cl)c4)c3c2)o1`, the cell viability is 51.2 ± 7.9%.

Consider `N#Cc1ccc(C(c2ccc(C#N)cc2)n2cncn2)cc1` [Letrozole], for which the cell viability came to 129 ± 29%.

As for `C[C@@H]1CCN(C(=O)CC#N)C[C@@H]1N(C)c1ncnc2[nH]ccc12`, the cell viability was 77.2 ± 22%.

Take `CC(=O)OCC(=O)[C@@]1(O)CC[C@H]2[C@@H]3CCC4=CC(=O)CC[C@]4(C)[C@H]3C(=O)C[C@@]21C` [Cortisone acetate]: the cell viability worked out at 114 ± 4.4%.

For `CNC(=O)c1ccc(N2C(=S)N(c3ccc(C#N)c(C(F)(F)F)c3)C(=O)C2(C)C)cc1F` [Enzalutamide (MDV3100)], the cell viability came to 99.7 ± 15%.

Take `CCOc1cc(C(C)(C)C)ccc1C1=N[C@@](C)(c2ccc(Cl)cc2)[C@@](C)(c2ccc(Cl)cc2)N1C(=O)N1CCN(CCCS(C)(=O)=O)CC1`: the cell viability came out at 52.5 ± 3.1%.

With `S=C(NCc1ccc2c(c1)OCO2)N1CCN(c2ncnc3c2oc2ccccc23)CC1` [Amuvatinib (MP-470)], the cell viability was 176.1 ± 0.89%.

Consider `O=P(O)(O)C(O)(Cn1ccnc1)P(=O)(O)O` [Zoledronic Acid], for which the cell viability came to 109 ± 6%.

Regarding `COc1cc2nccc(Oc3ccc(NC(=O)C4(C(=O)Nc5ccc(F)cc5)CC4)cc3)c2cc1OC` [Cabozantinib malate (XL184)], the cell viability worked out at 52.5 ± 6.2%.

With `COc1cc2/c(=N/c3ccc(Br)cc3F)nc[nH]c2cc1OCC1CCN(C)CC1` [Vandetanib (ZD6474)], the cell viability stood at 54.7 ± 4.9%.

With `COc1cc(OC)cc(N(CCNC(C)C)c2ccc3ncc(-c4cnn(C)c4)nc3c2)c1` [Erdafitinib], the cell viability is 59.1 ± 2.4%.

Regarding `Cc1[nH]c(/C=C2\C(=O)Nc3ccccc32)c(C)c1CCC(=O)O` [Orantinib (TSU-68, SU6668)], the cell viability amounted to 115 ± 2.1%.

As for `Nc1cccc2c1C(=O)N(C1CCC(=O)NC1=O)C2=O` (stereo not given) [Pomalidomide], the cell viability came out at 99.2 ± 2.3%.

`CN(C)/N=N/c1[nH]cnc1C(N)=O` [Dacarbazine]: the cell viability was found to be 111.7 ± 1.1%.

As for `Cc1ccc(Nc2nccc(N(C)c3ccc4c(C)n(C)nc4c3)n2)cc1S(N)(=O)=O`, the cell viability came out at 72.5 ± 0.73%.

Consider `C=CC(=O)Nc1cc2c(Nc3ccc(F)c(Cl)c3)ncnc2cc1OCCCN1CCOCC1` [Canertinib(CI-1033)], for which the cell viability was found to be 92.8 ± 7.2%.

In the case of `COc1cc2c(cc1O)CCN[C@]21CS[C@@H]2c3c(OC(C)=O)c(C)c4c(c3[C@H](COC1=O)N1[C@@H]2[C@H]2c3c(cc(C)c(OC)c3O)C[C@@H]([C@@H]1O)N2C)OCO4` [Trabectedin], the cell viability is -0.842 ± 0.95%.

Regarding `COc1ccc2c(c1OC)C(=O)O[C@@H]2[C@H]1c2c(cc3c(c2OC)OCO3)CCN1C` [Noscapine HCl], the cell viability amounted to 90.5 ± 4.2%.

`NCC(=O)CCC(=O)O` [5-Aminolevulinic acid HCl]: the cell viability was found to be 102.7 ± 0.67%.

Turning to `CN(C)C/C=C/C(=O)Nc1cc2c(Nc3ccc(F)c(Cl)c3)ncnc2cc1O[C@H]1CCOC1` [Afatinib (BIBW2992) Dimaleate], the cell viability worked out at 29.3 ± 2.4%.

Take `FC(F)(F)c1ccc(CNc2ccc(Cc3c[nH]c4ncc(Cl)cc34)cn2)cn1` [Pexidartinib (PLX3397)]: the cell viability came to 63.2 ± 6%.

As to `CS(=O)(=O)CCNCc1ccc(-c2ccc3ncnc(Nc4ccc(OCc5cccc(F)c5)c(Cl)c4)c3c2)o1` [Lapatinib], the cell viability stood at 50.4 ± 2.3%.

As for `CCN(CC)CCOc1ccc(C(=C(Cl)c2ccccc2)c2ccccc2)cc1` [Clomifene citrate], the cell viability was -6.65 ± 0.33%.

Take `Nc1ncn([C@@H]2O[C@H](CO)[C@@H](O)[C@H]2O)c(=O)n1` [Azacitidine]: the cell viability was determined as 83.3 ± 6.9%.

Regarding `CC[C@]1(O)C[C@H]2CN(CCc3c([nH]c4ccccc34)[C@@](C(=O)OC)(c3cc4c(cc3OC)N(C=O)[C@H]3[C@@](O)(C(=O)OC)[C@H](OC(C)=O)[C@]5(CC)C=CCN6CC[C@]43[C@@H]65)C2)C1` [Vincristine], the cell viability came to 50.8 ± 0.53%.

Turning to `Nc1ncn([C@H]2C[C@H](O)[C@@H](CO)O2)c(=O)n1` [Decitabine], the cell viability is 95.2 ± 0.53%.

Regarding `COc1ccc(/C=C/C(=O)Nc2ccccc2C(=O)O)cc1OC` [Tranilast], the cell viability stood at 111 ± 20%.
